Bioassay records as filed in PubChem BioAssay.
A selection: hits, their analogues and other compounds. The true share with any hit is near 9.5%.
SARS PLP yeast – inhibitors of SARS-CoV papain-like protease in yeast | S. cerevisiae expressing SARS-CoV PLpro, growth rescue | Potency, µM (titrated, usually from 32.9 µM), hits mostly activators | 330,000 tested, 0.19% active | AID 485353; further: nearly all actives have a fitted effect of over 55% in size
Pf growth 96h – P. falciparum growth inhibition at 96 hours; P. falciparum luciferase reporter growth, 96 h; Potency, µM (series often up to 28.7 µM), usual class: inhibitors; 320,000 tested, 6.9% active; active means well fitted inhibition curve with a large enough effect; inconclusive means small, poorly fitted or top-dose-only effect, or another doubt; inactive means no such curve, though single readings can be large or run the other way
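Infected RBCs, 2% Hct / 0.05% parasitemia final; luciferase-reporter P. falciparum; cpd 96 h, 37 C, 5% CO2; luciferase detection reagent; luminescence.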
RE007 growth inh – less growth of the S. pombe RE007 Vpr strain; 360,000 tested, 0.21% active; S. pombe RE007 Vpr strain, BacTiter-Glo ATP luminescence, 24 h; AID 651644; Potency, µM (top dose mostly 92.2 µM), hits mostly inhibitors; active means well fitted falling curve with a large enough effect; inconclusive means small, poorly fitted or top-dose-only effect; inactive means no such curve, though single readings can be large or run the other way; further: nearly all actives have a fitted effect of over 50% in size
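Fission yeast RE007 carrying one integrated HIV-1 vpr copy, seeded at OD 0.01 in PMG+AL medium with 23 nL pinned compound. Grown 24 h at 30 degrees; viability read by BacTiter-Glo luminescence after 5 min.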
NS1 function inh – influenza NS1 inhibition. 270,000 tested, 0.4% active. Potency, µM (series often up to 46.1 µM); further: actives are rising curves; nearly all actives have a fitted effect of over 50% in size
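Read-out: OD600 growth recovery of NS1-expressing budding yeast. Cells grown overnight at 30C in -URA glucose medium, washed, resuspended and diluted 1:100 in 2% galactose assay medium, pH 6.0. Same strain lacking NS1 served as positive control.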
Pf growth 48h – P. falciparum growth inhibition at 48 hours (one generation) | P. falciparum luciferase growth in erythrocytes, 48 h | Potency, µM (doses to about 28.7 µM), actives largely listed as inhibitors | 310,000 tested, 5.9% active; active means well fitted inhibition curve with a large enough effect; inconclusive means small, poorly fitted or top-dose-only effect, or another doubt; inactive means no such curve, though single readings can be large or run the other way
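First compound was added to culture medium, then infected red cells at 0.1% parasitemia and 2% hematocrit (final). After incubation at 37 C under 5% CO2, luciferase detection reagent was dispensed and light output recorded.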
Of the large screens only hits and unclear results are named; the others gave an inactive call. Unless noted, the call rests on the fitted dose curve.

COCC1CCCN(Cc2cn(-c3ccccc3)nc2-c2ccc3c(c2)OCO3)C1 (stereo unspecified)	Pf growth 96h inconclusive, Pf growth 48h 9.28µM
C[N+]1(CCC(=O)c2ccco2)CC2CCC(CC2)C1 (stereo unspecified)	none (no result: SARS PLP yeast, Pf growth 96h, RE007 growth inh, Pf growth 48h)
CC(=O)C1=CN(Cc2ccccc2)CCC1=O	none (no result: SARS PLP yeast, Pf growth 96h, NS1 function inh, Pf growth 48h)
Cc1onc(-c2ccccc2)c1-c1nnc(-c2ccccc2C(F)(F)F)o1	none
CCN(CC)CCCN1C=C2C(=O)C(C)(OC(=O)CCc3ccccc3)C(=O)C=C2C=C1c1ccc(C#N)cc1 (stereo unspecified)	Pf growth 96h inconclusive, Pf growth 48h inconclusive
CC1CCCCC1NC(=O)CN1CCC(NC(=O)C(C)(C)C)CC1 (stereo unspecified)	none (no result: SARS PLP yeast, Pf growth 96h, NS1 function inh, Pf growth 48h)
CCC(c1nnnn1Cc1ccc(OC)cc1)N(CCCO)Cc1cc2cc3c(cc2[nH]c1=O)OCO3 (stereo unspecified)	Pf growth 48h inconclusive (no result: Pf growth 96h)
CCCCC(=O)N(C)c1c(C)nc2ccc(C(=O)NCCN(C)C)cn12	none (no result: SARS PLP yeast, Pf growth 96h, NS1 function inh, Pf growth 48h)
O/N=C/c1cc(Br)ccc1OCc1cccc(F)c1	RE007 growth inh inconclusive
CN(C)CCn1c2ccccc2c2nc3ccc([N+](=O)[O-])cc3cc21	Pf growth 96h inconclusive, Pf growth 48h 1.9µM
Nc1c(C(=O)OCC2CCCO2)c2nc3ccccc3nc2n1C1CCCC1 (stereo unspecified)	Pf growth 48h 10.4µM
CCOc1ccc2nc(NC(=O)CN3CCOCC3)sc2c1	Pf growth 48h 4.15µM
CCOC(=O)C1(Cc2ccc(Cl)cc2)CCN(C(=O)CCc2ccncc2)CC1	Pf growth 96h inconclusive, Pf growth 48h inconclusive
O=C(Nc1cccc(-c2cccc(F)c2)c1)C1CCN(C2CCOCC2)CC1	Pf growth 96h 7.4µM, Pf growth 48h inconclusive
CCC(C)[C@H]1CN=C(N)N1CCc1cc(C(F)(F)F)cc(C(F)(F)F)c1 (stereo partly specified)	Pf growth 96h 2.1µM, Pf growth 48h 4.7µM
CC(C)(C)Sc1ccc([N+](=O)[O-])cc1C(=O)Nc1ccncc1	Pf growth 96h 0.928µM, Pf growth 48h inconclusive
CCOC(=O)/C(C#N)=C\c1cc(C)n(-c2ccccc2)c1C	none
Cc1cccc2c1NC(=O)C2(O)N1CCCC(C)C1 (stereo unspecified)	Pf growth 48h inconclusive
COc1ccc(CN2C=C3C(=O)C(C)(OC(=O)CCc4ccccc4)C(=O)C=C3C=C2c2ccc(C#N)cc2)cc1 (stereo unspecified)	Pf growth 96h inconclusive, RE007 growth inh inconclusive, Pf growth 48h 9.3µM
Cc1nc([N+](=O)[O-])cn1CC(=O)c1ccc(Br)cc1	none (no result: NS1 function inh)
COc1ccc(CN2C(=NC(=O)CCc3ccccc3)SC3CS(=O)(=O)CC32)cc1 (stereo unspecified)	Pf growth 96h inconclusive
CC(C)c1ccc(C2(O)C(=O)Nc3cc(Br)ccc32)c(O)c1 (stereo unspecified)	Pf growth 96h 13µM, Pf growth 48h 13µM
CCCCCc1cc(=O)oc2c(C(CCN3CCCCC3)c3cc(OC)c(OC)c(OC)c3)c(OC)cc(OC)c12 (stereo unspecified)	Pf growth 96h 2.33µM, Pf growth 48h 5.22µM
COc1cc(-c2cc(C(=O)Nc3ccc(S(N)(=O)=O)cc3)c3ccccc3n2)cc(OC)c1OC	Pf growth 96h inconclusive, Pf growth 48h inconclusive
CC(C)N(Cc1nccn1C)C(=O)c1cc(COc2cccc(C(F)(F)F)c2)on1	none
O=[N+]([O-])c1ccc(-c2nc(NCc3ccccc3)c3ccccc3n2)cc1	none
Cc1cc(/C=C2\C(=O)NC(=O)N(Cc3ccccc3Cl)C2=O)c(C)n1-c1ccc(C(=O)O)cc1	Pf growth 96h 1.85µM
COc1ccccc1C1(CCNC(C)c2cccs2)CCOC(C(C)C)C1 (stereo unspecified)	Pf growth 96h 8.28µM, Pf growth 48h 8.28µM
CCc1ccc(NC2=CC(=O)CC(C)(C)C2)cc1	none
CC1=NN(c2nc(-c3ccc(C)cc3)cs2)C(=O)C1N=Nc1ccccc1O (stereo unspecified)	Pf growth 48h inconclusive
CC1=CC(=O)C(C(C)C)=C/C1=N/OS(=O)(=O)c1ccccc1	Pf growth 96h inconclusive, RE007 growth inh inconclusive, Pf growth 48h 0.465µM
CCOC(=O)C1=C(N)OC2=C(C(=O)CCC2)C12C(=O)N(CC(N)=O)c1ccccc12 (stereo unspecified)	Pf growth 96h 6.57µM
Cc1ccc(NC(=O)CN2c3cccc4cccc(c34)S2(=O)=O)cc1S(=O)(=O)N1CCOCC1	Pf growth 96h 9.28µM, Pf growth 48h inconclusive (no result: RE007 growth inh)
